In PubChem BioAssay (NCATS):
Results filed as inconclusive are left out. Unmarked numbers belong to inactive results. Calls of active or inactive are those of the source. Calls follow the shape of the full dose curve.

The compounds below were run against Atrial natriuretic peptide receptor 1 (Homo sapiens) (UniProt P16066) (assay: Natriuretic polypeptide receptor (hNpr1) antagonism - Pilot screen (AID 1347049;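 also: agonist-evoked cGMP luminescence read 20 min after hNppA addition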)). Details: hNpr1 cells, antagonist mode cGMP read-out; series mostly up to 57.5 µM; activity change, negative = inhibition: at the top concentration.
Atrial natriuretic peptide receptor 1 (Homo sapiens), sequence (P16066 whole entry, looked up): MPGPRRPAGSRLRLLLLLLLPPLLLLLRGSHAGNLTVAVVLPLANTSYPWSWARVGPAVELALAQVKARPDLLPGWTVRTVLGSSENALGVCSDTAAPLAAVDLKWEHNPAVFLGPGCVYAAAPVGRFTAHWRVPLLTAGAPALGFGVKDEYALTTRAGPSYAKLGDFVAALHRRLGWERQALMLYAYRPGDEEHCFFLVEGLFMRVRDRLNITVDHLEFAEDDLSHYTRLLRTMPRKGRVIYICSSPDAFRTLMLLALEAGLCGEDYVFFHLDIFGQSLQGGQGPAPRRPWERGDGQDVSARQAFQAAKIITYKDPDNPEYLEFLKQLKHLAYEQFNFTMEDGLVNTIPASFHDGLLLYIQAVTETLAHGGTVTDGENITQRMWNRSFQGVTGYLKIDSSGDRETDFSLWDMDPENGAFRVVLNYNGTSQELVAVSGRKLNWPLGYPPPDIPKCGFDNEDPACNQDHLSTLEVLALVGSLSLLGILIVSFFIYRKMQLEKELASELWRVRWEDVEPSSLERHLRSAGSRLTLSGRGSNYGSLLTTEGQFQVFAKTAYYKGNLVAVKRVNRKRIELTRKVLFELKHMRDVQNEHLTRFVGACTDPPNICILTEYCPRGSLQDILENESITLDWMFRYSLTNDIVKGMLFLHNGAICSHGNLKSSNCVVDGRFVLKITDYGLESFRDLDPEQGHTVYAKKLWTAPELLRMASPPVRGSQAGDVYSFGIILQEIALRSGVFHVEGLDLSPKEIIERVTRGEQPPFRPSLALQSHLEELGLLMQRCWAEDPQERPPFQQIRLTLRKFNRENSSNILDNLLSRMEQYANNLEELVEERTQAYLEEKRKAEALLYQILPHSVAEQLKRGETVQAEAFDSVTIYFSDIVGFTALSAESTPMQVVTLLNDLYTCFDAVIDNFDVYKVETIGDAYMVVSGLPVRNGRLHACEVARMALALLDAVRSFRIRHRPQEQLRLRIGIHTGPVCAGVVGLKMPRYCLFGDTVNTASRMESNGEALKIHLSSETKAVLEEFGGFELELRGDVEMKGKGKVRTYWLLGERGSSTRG
Outline: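 Readout is cGMP-driven firefly luciferase luminescence in HEK293 cells carrying hNpr1 and a PDE5-domain GloSensor, read before and 20 min after 0.1 nM hNppA stimulation. Cells had 2% substrate reagent for 2 h and test compound for 30 min.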
% is scaled to controls: 0 for no effect and ±100 for the full control effect; potency is read from the fitted curve at half-maximal effect.

| SMILES | activity change, negative = inhibition [%] | Potency |
| --- | --- | --- |
| O=c1[nH]c(=S)[nH]c(-c2ccccc2)c1Cc1c(O)ccc2ccccc12 | 13.4 |  |
| C=C1C[C@@]23CC[C@H]4[C@@](C)(CCC[C@@]4(C)C(=O)O)[C@@H]2CC[C@]1(O)C3 | 10.4 |  |
| CCCn1c(=O)c2[nH]c(C3CCCC3)nc2n(CCC)c1=O | -1.11 |  |
| O=c1cc(-c2ccccc2)[nH]c2nc(Cl)ccc12 | 5.1 |  |
| O=C1NC(=O)c2cc(Nc3ccccc3)c(Nc3ccccc3)cc21 | -3.53 |  |
| NC(=O)CNCCC(c1ccccc1)c1ccccc1 | 2.62 |  |
| COc1ccccc1N1CCN(CCN(C(=O)c2ccc(F)cc2)c2ccccn2)CC1 | -2.11 |  |
| CC#CCOC(=O)c1c(C)nc2sc3c(c2c1N)CCC(O)C3 (stereo not drawn) | -23.8 |  |
| Nc1ccc2c3c(cccc13)C(=O)NC2=O | 5.62 |  |
| O=C(N[C@@H](Cc1ccccc1)C(=O)CCl)OCc1ccccc1 |  | 10.7 µM (active) |
| O=C(O)C1=CCCN(CCON=C(c2ccccc2)c2ccccc2)C1 | 0.37 |  |
| CCCn1c(=O)c2[nH]c(-c3ccc(S(=O)(=O)O)cc3)nc2n(CCC)c1=O | 0.313 |  |
| O=C(O)Cc1c[nH]c2ccc(O)cc12 | 1.55 |  |
| Clc1nccc2c1ccc1ccccc12 | 11.6 |  |
| O=C(O)/C=C/c1ccc(O)c(O)c1 | 22.3 |  |
| O=C(O)Cc1ccc(O)c(O)c1 | 10.5 |  |
| NCCCCN=C(N)N | 3.16 |  |
| Cc1cccc(C)c1OCC(N)C(C)C (stereo not drawn) | 27.6 |  |
| CNc1cc(NS(=O)(=O)c2ccc(N)cc2)nc(NC)n1 | -2.38 |  |

| SMILES | activity change, negative = inhibition [%] | Potency |
| --- | --- | --- |
| C#CC(N)CCC(=O)O (stereo not drawn) | 7.15 |  |
| Nc1ccc(-c2nc3ccc(-c4nc5ccc(N)cc5[nH]4)cc3[nH]2)cc1 | 0.381 |  |
| CN[C@H](CC(=O)O)C(=O)O | 13.2 |  |
| CCCCCCCCCC[Si](C)(C)CCC(=O)NC(Cc1ccc(C)cc1)c1ccccc1 (stereo not drawn) | 7.28 |  |
| c1ccc2c(c1)CCC[C@H]2Nc1nc2ccccc2[nH]1 | -5.23 |  |
| C[C@H](O)C(=O)C1=Nc2c(nc(N)[nH]c2=O)NC1 | 5.16 |  |
| c1ccc(CN2CCC3(CCCc4ccccc43)CC2)cc1 | 13.1 |  |
| CC(C)NC[C@H](O)COc1cccc2ccccc12 | -0.0447 |  |
| C[C@H]1CC2C3CCC4=CC(=O)C=C[C@]4(C)[C@@]3(Cl)[C@@H](O)C[C@]2(C)[C@@]1(O)C(=O)CO (stereo partly drawn) | 5.29 |  |
| OC1(c2ccc(Cl)cc2)CCN(Cc2c[nH]c3ccccc23)CC1 | 6.07 |  |
| NC(Cc1cccc(-c2ccccc2CP(=O)(O)O)c1)C(=O)O (stereo not drawn) | 10.3 |  |
| CN1Cc2sccc2C(c2ccc(O)c(O)c2)C1 (stereo not drawn) | -3.85 |  |
| CC(O)C(O)[C@H]1CNc2nc(N)[nH]c(=O)c2N1 (stereo partly drawn) | 9.9 |  |
| COc1ccc2c(c1)c(CC(=O)O)c(C)n2Cc1ccc(Cl)cc1 | 0.638 |  |
| Cn1c(=O)c2[nH]c(-c3ccc(S(=O)(=O)O)cc3)nc2n(C)c1=O | 10.6 |  |
| C[C@@]1(C2CCCC2)Cc2cc(OCC(=O)O)c(Cl)c(Cl)c2C1=O | 0.481 |  |
| CC(=O)/C(C)=N/O | 5.69 |  |
| CN1CCCC1CCOC(C)(c1ccccc1)c1ccc(Cl)cc1 (stereo not drawn) | -17.9 |  |
| CC(C)Cn1c(=O)n(C)c(=O)c2[nH]cnc21 | 4.91 |  |
